This note sets out measurements from PMC7819943, “Rice protein-binding microarrays: a tool to detect cis-acting elements near promoter regions in rice”.

Over roughly 39,000 sequences, “fluorescence intensity (a.u.)” has its median near 4,300; the highest 2% begin near 39,000. Shown is part of a subset that was picked to be rich in the highest values.

For this assay, the target named is T1, OsSMF1 (Oryza sativa, UniProt Q6ZLB0 1-436).
T1 sequence: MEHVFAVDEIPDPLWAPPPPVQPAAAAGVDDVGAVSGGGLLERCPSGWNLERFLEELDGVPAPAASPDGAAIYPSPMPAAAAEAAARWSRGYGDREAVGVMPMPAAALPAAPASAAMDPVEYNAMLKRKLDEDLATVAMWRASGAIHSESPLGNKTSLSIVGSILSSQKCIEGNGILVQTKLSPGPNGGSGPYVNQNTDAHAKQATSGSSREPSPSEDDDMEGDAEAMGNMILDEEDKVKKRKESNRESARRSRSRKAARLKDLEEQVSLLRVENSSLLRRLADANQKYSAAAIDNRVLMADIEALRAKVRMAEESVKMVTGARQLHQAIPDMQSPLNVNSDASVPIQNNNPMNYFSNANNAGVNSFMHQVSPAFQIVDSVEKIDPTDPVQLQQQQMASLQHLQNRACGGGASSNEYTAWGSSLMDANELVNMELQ
In words: protein-binding microarray (RPBM); PBS, 2% BSA, 51.3 ng/ul salmon testes DNA, 50 uM zinc acetate, 200 nM TF, 25 C, 1 h; high values mean tight binding. Conditions: protein: recombinant; tags: N-terminal polyhistidine and DsRed monomer fusion (pET32a); chain copies: 2; label: CyDye5-dUTP incorporated in the synthesized complementary strand; 3' TTTTT single-stranded linker to array surface; dsDNA, one strand shown. Put shortly: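 A custom Agilent array was converted to double-stranded form by primer extension with Cy5-dUTP and blocked with 2% BSA. Protein at 200 nM in PBS with 2% BSA, salmon testes DNA and 50 µM zinc acetate was applied for 1 h at 25 °C, followed by washing. The proteins were polyhistidine–DsRed N-terminal fusions of transcription factors, expressed in E. coli BL21-CodonPlus and Ni–NTA-purified. The binding signal is per-feature fluorescence intensity (arbitrary units) from an Axon 4000B scanner.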
As for “CCCGCCGTCGCCGGGGAAGACGACACGCCCGCCGTCCTTGCGGAGTCACCTAGTGCAG”, the binding signal is 3580 fluorescence intensity (a.u.).
Take “ACATTGACTCAGCCACCACGTCACCTAAAATCGGGAACAGCGGAGTCACCTAGTGCAG”: the binding signal was 13000 fluorescence intensity (a.u.).
As to “CACGATTGCTCGGTGAGCACTGAGCAGTGACCTCATTCGGCGGAGTCACCTAGTGCAG”, the binding signal is 3820 fluorescence intensity (a.u.).
Consider “GACGCGTACGCACGGTGGGACGCGGTGGTGGGGTGCTGGGCGGAGTCACCTAGTGCAG”, for which the binding signal was 3920 fluorescence intensity (a.u.).
Take “TGGTAGGGAAGCAGGTGGAAGGAGGACAGGAAGGCCCAATCGGAGTCACCTAGTGCAG”: the binding signal was 34000 fluorescence intensity (a.u.).
In the case of “ATAGGAAGGGAAGCAACGGAGGAGGAGATCGGCTGGTGGTCGGAGTCACCTAGTGCAG” it was 7740 fluorescence intensity (a.u.); in that of “AGCTGGACAAGATCGGAATAGTAGGCCAGGCCCAAAGCAACGGAGTCACCTAGTGCAG”, 49400 fluorescence intensity (a.u.).
For the sequence “AAGAACGCCTTCGCGTGGGCCGCCGTCATCGGGATGTGGACGGAGTCACCTAGTGCAG”, the binding signal was 3220 fluorescence intensity (a.u.).
Take “CTCACTCGCTTGCGCTTCACCTCGCGGCATCGACTTCCTACGGAGTCACCTAGTGCAG”: the binding signal was 3630 fluorescence intensity (a.u.).
For the sequence “TTAAATGGTCATTCCTGTGTTTTACAATCATATATCTTACCGGAGTCACCTAGTGCAG”, the binding signal is 3990 fluorescence intensity (a.u.).
For the sequence “GTCCATATATCCGATGTGACACGCCAACACTTTTCGTATCCGGAGTCACCTAGTGCAG”, the binding signal was 4090 fluorescence intensity (a.u.).
Regarding “TGGCTTCACTTGCAACGGTACAAGAACCACCATCACTTCCCGGAGTCACCTAGTGCAG”, the binding signal is 40100 fluorescence intensity (a.u.).
Consider “CACATCGAACGGTCCAAGAACAACCACATCACCAATGTGCCGGAGTCACCTAGTGCAG”, for which the binding signal was 3710 fluorescence intensity (a.u.).
As for “AAGATCATCACAATTCATCACTCACAACCACATCACATCCCGGAGTCACCTAGTGCAG”, the figure is 3260 fluorescence intensity (a.u.).
As for “CGCCTCTGCGGTCTCCTTCGTCACCCGCGCGTCAACCAACCGGAGTCACCTAGTGCAG”, the binding signal was 4290 fluorescence intensity (a.u.).
With “CGAGCCCACTCGAGGTGACTCACCTTGTTCCTCCACCAGTCGGAGTCACCTAGTGCAG”, the binding signal was 18500 fluorescence intensity (a.u.).
Turning to “GCATGTAGCTATGCAGCCATCCACGTCACTCCTTGCGTACCGGAGTCACCTAGTGCAG”, the binding signal was 31800 fluorescence intensity (a.u.).
“CGTCTCGCCGGAGCGTTGACGAGGACCTCTCTACTCTTCACGGAGTCACCTAGTGCAG”: the binding signal was 3680 fluorescence intensity (a.u.).
As for “GCGTGGTGCTGGTCTCCAAGGATCCCGACAACATCCGCGACGGAGTCACCTAGTGCAG”, the binding signal was 5380 fluorescence intensity (a.u.).
In the case of “CCTTTTCCGCTTTAAAACACCACACAGTGACACACACACCCGGAGTCACCTAGTGCAG” it was 5500 fluorescence intensity (a.u.); in that of “GGTGTCGCGTCGCGTCTGCAGTAGAAATGGAAGCCTGGGGCGGAGTCACCTAGTGCAG”, 3230 fluorescence intensity (a.u.); in that of “GCCGAAACGCGAAGTGACAGTGACAAGGGAAGGACGGCCCCGGAGTCACCTAGTGCAG”, 3220 fluorescence intensity (a.u.).
As for “CACGCAGTAGGGATCGAGGATGTCGTACGCGTACCTCTTCCGGAGTCACCTAGTGCAG”, the figure is 26100 fluorescence intensity (a.u.).
For the sequence “CGTGAGCGGGTGGTGGTGGTGATGGCGTTCGCGGTGGCGACGGAGTCACCTAGTGCAG”, the binding signal was 3520 fluorescence intensity (a.u.).
With “AAATTGAGTTGAAAATTTTCAAATCTCGACTTGAAAGTTTCGGAGTCACCTAGTGCAG”, the binding signal was 21800 fluorescence intensity (a.u.).
Turning to “CACCATTTTGGGCCGACACATCAAGCAGGCCAACGCGCAGCGGAGTCACCTAGTGCAG”, the binding signal was 3300 fluorescence intensity (a.u.).
Take “AGTTGGCGTGGATGGCCACGATTCTGGACCCGGGGTTGCCCGGAGTCACCTAGTGCAG”: the binding signal was 3600 fluorescence intensity (a.u.).
In the case of “CGGCCGCGACACGCACACGCCCACCCCACGCCCGCCGCGCCGGAGTCACCTAGTGCAG” it was 3140 fluorescence intensity (a.u.); in that of “CTACTATACCTCCGTGCGTACCACATACTGTATGTAGACTCGGAGTCACCTAGTGCAG”, 4130 fluorescence intensity (a.u.); in that of “CAAATGTCGATTTGGTTGTGGACATGTCAATGCCGATCAACGGAGTCACCTAGTGCAG”, 50200 fluorescence intensity (a.u.).
In the case of “CGTACGGATATGCCCACGTGGCGAAGTCCCACGACGCCACCGGAGTCACCTAGTGCAG”, the binding signal was 9930 fluorescence intensity (a.u.).
Consider “GACAACCGAACACGTCGAGCCAGCGAATGATGAAACCCCACGGAGTCACCTAGTGCAG”, for which the binding signal was 31800 fluorescence intensity (a.u.).
With “TCTAGACAATCAAGCCGCTAGAAGTTTCATAGAGTGGTAGCGGAGTCACCTAGTGCAG”, the binding signal was 7160 fluorescence intensity (a.u.).
In the case of “AAACATTATTAAATAGGTGTATGAATGACAGTCATACTTGCGGAGTCACCTAGTGCAG” it was 3490 fluorescence intensity (a.u.); in that of “AGAGCAAGACAAGATGGTTAGTTCTCACACTTCAGATTGTCGGAGTCACCTAGTGCAG”, 41400 fluorescence intensity (a.u.); in that of “CGCATCGCATCTATGACTGGAGAGTGTATCTTTGCTTGCACGGAGTCACCTAGTGCAG”, 3180 fluorescence intensity (a.u.).
As for “CATCCCTGGTGCTCTTGGTCTCTTGGCAGCTGTGGAAGGACGGAGTCACCTAGTGCAG”, the binding signal is 43000 fluorescence intensity (a.u.).
As to “AATATAATGGCCGCTCGCTGATGGGTGCGTCATGCACCCTCGGAGTCACCTAGTGCAG”, the binding signal is 4060 fluorescence intensity (a.u.).
With “CGTGCGGCGGATCGTGGTGGACGCGAGCGGCGGCGGCGACCGGAGTCACCTAGTGCAG”, the binding signal was 3440 fluorescence intensity (a.u.).
As for “AGAAGAGAATGGAGTGGAGCTGACATGTGGGCTCCACCATCGGAGTCACCTAGTGCAG”, the figure is 3950 fluorescence intensity (a.u.).
Consider “TTCTCCCTCTACTATTGCTGACGCCACCAACGCCCATGTGCGGAGTCACCTAGTGCAG”, for which the binding signal was 13500 fluorescence intensity (a.u.).
Regarding “AAAATGTGAATCTTTTGTATAGCCAGCTTCTTCTAAAACACGGAGTCACCTAGTGCAG”, the binding signal was 24900 fluorescence intensity (a.u.).
